Screening data (PubChem)
Only some compounds are listed: those with a hit (about 1.2% of all), similar ones and a draw of the others.
S-ASM inh: Inhibitors of Secretory Acid Sphingomyelinase (S-ASM): qHTS; Sphingomyelin phosphodiesterase (Homo sapiens), P17405; placental ASM, HMU-PC fluorogenic substrate, 60 min; Potency, µM (top dose mostly 57.5 µM), hits mostly inhibitors; actives 0.006% (n = 340,000)
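HMU-PC0 cleavage (9 uM final) by human placental ASM, 60 min at 37 °C following 10 min compound exposure at RT; stopped at pH 10, fluorescence Ex 386/Em 447 nm.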
KCNH2 WT inh: qHTS for Inhibitors of KCHN2 3.1: Wildtype qHTS | actives 0.37% (n = 340,000) | Voltage-gated inwardly rectifying potassium channel KCNH2 (Homo sapiens), Q12809 | activity change, % at 1.84 µM | U2OS, BacMam KCNH2, thallium flux FluxOr; active compounds read low;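 active = maximum activity change below -70%; inconclusive = maximum activity change between -70% and -50%; inactive = maximum activity change above -50%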
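U2OS cells transduced with wild-type KCNH2 virus are loaded with FluxOr dye for 45 min, and thallium flux is measured in kinetic reads before and after stimulation buffer. Rate constants are normalized to DMSO controls.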
KCNH2 3.1 block: qHTS for Inhibitors of KCHN2 3.1: Mutant qHTS; Potassium voltage-gated channel subfamily H member 2, brain isoform KCNH2 3.1 (human); U2OS KCNH2 3.1, thallium flux FluxOr; active compounds read low; activity change, % (tested at about 1.8 µM); actives 0.95% (n = 340,000); AID 720553, 2013;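 active = maximum activity change below -70%; inconclusive = maximum activity change from -70% to -50%; inactive = maximum activity change above -50%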;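 note: thallium influx rate constant from kinetic fluorescence after stimulation buffer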
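Steps: virus added to U2OS suspension (4 h, RT, dark); medium with 10% FBS added, cells plated, 37 C overnight; FluxOr/Red40 loading buffer 45 min RT; stimulation buffer, 2 min kinetic read; rate constant normalized.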
mIDH1 inhibitor: qHTS for Inhibitors of mutant isocitrate dehydrogenase 1 (IDH1): qHTS; actives 0.093% (n = 390,000); IDH1-R132H enzyme, NADPH consumption, diaphorase/resazurin fluorescence; Potency, µM (doses to about 76.6 µM), actives largely listed as inhibitors; Isocitrate dehydrogenase [NADP] cytoplasmic (Homo sapiens), O75874; note: nearly all actives have a fitted effect of over 65% in size
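IDH1-R132H (0.5 ug/mL) preincubated 30 min with compound, then NADPH (0.016 mM) and alpha-KG (2 mM) added; 80 min at RT, pH 7.5. Remaining NADPH coupled via diaphorase/resazurin to fluorescence (540/590 nm); concentration-response curves normalized to no-enzyme control.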
Apoferritin bind: qHTS Assay for Identification of Novel General Anesthetics. AID 485281, 2010. Ferritin light chain (Equus caballus), P02791. Potency, µM (highest dose often 77.5 µM), actives largely listed as inhibitors. apoferritin/1-aminoanthracene competitive binding, fluorescence. actives 0.074% (n = 350,000); note: nearly all actives have a fitted effect of over 20% in size
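In PBS, apoferritin at 10 uM is loaded with 1-AMA from a 50% saturated solution. After 10 min of compound exposure at ambient temperature, reduced 535 nm fluorescence indicates probe displacement.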
IDH1 autofl: qHTS for Inhibitors of mutant isocitrate dehydrogenase 1 (IDH1): Cherrypicks Autofluorescence Interference | inhibition of signal, % at 51.2 µM | AID 623980, 2012 | shares compounds with mIDH1 inhibitor | Resorufin detection reagent fluorescence interference, cell-free | 750 tested, under 10 active
IDH1 WT: qHTS for Inhibitors of mutant isocitrate dehydrogenase 1 (IDH1): Cherrypicks in WT IDH1; shares compounds with mIDH1 inhibitor; WT IDH1 enzyme, NADPH diaphorase/resazurin fluorescence; Potency, µM (highest dose often 115 µM), most hits filed as inhibitors; actives 9% (n = 750); AID 623995, 2012; note: nearly all actives have a fitted effect of over 55% in size
Target sequence (O75874 whole entry, looked up): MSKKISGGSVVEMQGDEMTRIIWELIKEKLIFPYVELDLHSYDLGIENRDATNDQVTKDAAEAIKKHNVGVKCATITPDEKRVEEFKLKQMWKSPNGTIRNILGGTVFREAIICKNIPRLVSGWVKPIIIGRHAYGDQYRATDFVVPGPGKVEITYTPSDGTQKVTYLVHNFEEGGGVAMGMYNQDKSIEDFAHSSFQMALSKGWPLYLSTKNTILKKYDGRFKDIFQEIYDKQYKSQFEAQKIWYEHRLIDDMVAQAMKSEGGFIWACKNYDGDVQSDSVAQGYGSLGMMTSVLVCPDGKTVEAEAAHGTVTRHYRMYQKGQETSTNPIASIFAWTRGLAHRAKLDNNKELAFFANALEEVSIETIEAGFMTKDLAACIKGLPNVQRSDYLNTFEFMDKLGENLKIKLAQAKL
IDH1 R132H conf: qHTS for Inhibitors of mutant isocitrate dehydrogenase 1 (IDH1): Confirmation of Cherrypicks | actives 83% (n = 750) | IDH1 R132H enzyme, NADPH diaphorase/resazurin fluorescence | shares compounds with mIDH1 inhibitor | AID 624002, 2012 | Potency, µM (highest dose often 76.6 µM), most hits filed as inhibitors; note: nearly all actives have a fitted effect of over 50% in size
Numbers stand for hits; – = inactive; ? = inconclusive; · = no result shown. Unless noted, calls come from the whole dose curve; as a rule, active = well fitted curve in the direction sought with a large enough effect; inconclusive = small, poorly fitted or top-dose-only effect, or another doubt; inactive = no such curve, though single readings can be large; an effect the other way counts as inactive or inconclusive.

SMILES	S-ASM inh	KCNH2 WT inh	KCNH2 3.1 block	mIDH1 inhibitor	Apoferritin bind	IDH1 autofl	IDH1 WT	IDH1 R132H conf
CC[C@H](C)[C@H](NC(=O)[C@H](CCCN=C(N)N)NC(=O)[C@H](CCCN=C(N)N)NC(=O)[C@H](CC(C)C)NC(=O)[C@H](Cc1ccccc1)NC(=O)CNC(=O)CNC(=O)[C@@H](N)Cc1ccc(O)cc1)C(=O)O	·	·	·	·	–	·	·	·
Cc1ccc(-n2nc3c(=O)n(CC(=O)NCC(C)c4ccccc4)nc(C)c3c2C)cc1 (stereo not drawn)	·	·	·	?	–	–	–	–
O=C(COC(=O)c1ccc(O)cc1)Nc1ccc(Cl)cc1C(=O)c1ccccc1	–	–	–	58µM	–	–	–	35µM
CC(=O)Nc1ccc(C(=O)OCC(=O)Nc2ccc(Cl)cc2C(=O)c2ccccc2)cc1	–	–	–	?	–	·	·	·
COC[C@]12CN(C=O)C3C4C(OC)C1[C@@]3(C1CC3(O)C(OC)C(O)C4(OC(C)=O)C1C3OC(=O)c1ccccc1)[C@@H](OC)CC2O (stereo partly drawn)	·	·	·	·	–	·	·	·
CCOC(=O)c1c(-n2c(C)cc(/C=C3/C(=O)NC(=O)N(CC)C3=O)c2C)sc2c1CCCC2	?	–	–	?	·	·	·	·
N#CC(C#N)=NNc1ccc(-n2ccc(C(F)(F)F)n2)cc1	–	–	–	33µM	–	–	79µM	25µM
CCOC(=O)c1c(-n2c(C)cc(C=C3C(=O)NC(=S)NC3=O)c2C)sc2c1CCCC2	–	–	–	14µM	?	–	40µM	7.1µM
